Structures are written as SMILES. The campaign covered roughly 38,000 compounds. About 1,200 (3.2%) showed an effect of 50% or more. The median lay at about -58%. This is one part of a sample in which strong results are shown more often than they occur.

This test concerns Plasmodium falciparum. Description: Calibr Malaria Delayed Death Assay SOP. In kind it is functional, organism-based. More on the design: scale not given: in the data most compounds retested in dose-response had high values. Particulars: concentration 4.99e-06 (unit not given; other assays of the set use mol/L).
Take `COc1ccc(CCN)cc1-c1ccc(S(C)(=O)=O)cc1`: the “Percent Effect” value is reported as 18.27%.

`COc1cccc(CN2C[C@@H]3COC[C@]3(COc3cccnc3)C2)c1.O=C(O)C(F)(F)F.O=C(O)C(F)(F)F`: the “Percent Effect” value was 12.68%.

On to `Cn1ccnc1CNC[C@H]1Cn2cc(-c3ccccc3)nc2CO1`, for which the “Percent Effect” value came out at 55.94%.

`COC[C@@H]1CCC[C@@]12CN(C(=O)N1CCCC1)CCO2`: the “Percent Effect” value was -140.1%.

As to `COc1ccc(CN2CC[C@@H](O)[C@@H]2Cc2ccccc2)cc1.O=C(O)C(F)(F)F`, the “Percent Effect” value was 80.27%.

As for `O=S(=O)(c1cc(F)ccc1F)N1CCCC1c1ccco1` (stereo unspecified), the “Percent Effect” value is on record as -139.7%.

For the molecule `COc1ncccc1CNCc1c(C(C)C)nn(C)c1N(C)C`, the “Percent Effect” value was 6.61%.

With `Cc1noc(C)c1CSCc1csc(CS(C)(=O)=O)n1`, the “Percent Effect” value is -34.91%.

For the molecule `NCC1(c2cccc(C(F)(F)F)c2)CCC1`, the “Percent Effect” value is 23%.

With `CC(C)C(C(=O)N1CCCN(c2cccnn2)CC1)n1cncn1` (stereo unspecified), the “Percent Effect” value was -14.43%.

Regarding `CC(C)N1CCC(CNC(=O)COc2ccc(F)cc2F)C1` (stereo unspecified), the “Percent Effect” value is reported as 52.83%.

`O=C(O)C(F)(F)F.O=C(O)C(F)(F)F.c1cncc(CO[C@H]2CN(Cc3ccco3)[C@@H]3COC[C@H]23)c1`: the “Percent Effect” value is reported as -20%.

In the case of `COc1cccc(CN2C[C@@H]3COC[C@]3(COCc3ccccn3)C2)c1.O=C(O)C(F)(F)F.O=C(O)C(F)(F)F`, the “Percent Effect” value is on record as 58.94%.

On to `Cl.NCC1(c2cccc(Br)c2)CCOCC1`, for which the “Percent Effect” value worked out at 78.65%.

For `C1CCN(CCOC2CCNCC2)CC1`, the “Percent Effect” value is recorded as -37.31%.

Turning to `CC(=O)N1CCCC2(C1)CN(C(=O)Cc1ccccc1)CCO2` (stereo unspecified), the “Percent Effect” value is -122.2%.

With `Cc1cc(C)c(S(=O)(=O)Nc2cccc3c2OCCO3)cc1C(=O)O`, the “Percent Effect” value was -20.88%.

Turning to `Cc1nn(C)c(C)c1CC(=O)N1CCCC1Cn1cccn1` (stereo unspecified), the “Percent Effect” value is given as -102.7%.

For `Cc1ccc(C(=O)N2CCC3(CCN3Cc3ccc(F)cc3)C2)cn1.O=C(O)C(F)(F)F` (stereo unspecified), the “Percent Effect” value is on record as -82.72%.

As to `COCCCNC(=O)c1cc(-c2cnc(N3CCOCC3)nc2)cn1C.O=C(O)C(F)(F)F`, the “Percent Effect” value is recorded as -55.95%.

Take `O=C(c1ccccn1)N1CCc2ncnc(-c3ccncc3)c2CC1`: the “Percent Effect” value is -17.27%.

Take `CN(Cc1cc2n(n1)CCNC2)Cc1n[nH]c2c1CCCCC2`: the “Percent Effect” value stood at -6.476%.

As for `O=C(CN1C[C@H]2CC[C@@H]1CN(Cc1ccccn1)C2)Nc1ccccc1`, the “Percent Effect” value is 82.97%.

With `O=C(c1ccc(S(=O)(=O)NCc2ccon2)cc1)N1CCOCC1`, the “Percent Effect” value is -26.34%.

As for `CCCN(CCc1ccccc1)C(=O)c1ccccc1NCC(=O)O`, the “Percent Effect” value is recorded as -32.98%.

As to `Cc1ccc(N2CCC3(CCN(C(=O)c4ccsc4)CC3)C2)nn1`, the “Percent Effect” value was -9.92%.

For the molecule `Cc1cc(F)ccc1S(=O)(=O)N1CCN(C)c2ccncc21`, the “Percent Effect” value is reported as 20.68%.

In the case of `Cc1ccnc(N2CCC(OCCN3CCCCC3)C2)n1` (stereo unspecified), the “Percent Effect” value is -84.22%.

On to `CCOCc1nc2c(c(N(C)Cc3snnc3C)n1)CCNCC2`, for which the “Percent Effect” value is recorded as -53.15%.

As to `CC(C)c1cc(C(=O)N2C[C@H]3CC[C@@H]2CN(Cc2ccccn2)C3)no1`, the “Percent Effect” value is reported as -200.1%.

Consider `CCCN(Cc1cccnc1)C1CC(C)(C)NC(C)(C)C1.O=C(O)CC(O)(CC(=O)O)C(=O)O`, for which the “Percent Effect” value is given as 76.54%.

Take `O=c1cc(Cn2ccnc2)nc2n1CCCN(Cc1ccncc1)C2`: the “Percent Effect” value is given as -42.89%.

In the case of `CC(Cn1cccn1)NCc1csc(Cc2ccccc2)n1` (stereo unspecified), the “Percent Effect” value was 5.726%.

For the molecule `COc1ccc(CCN)cc1-c1ccc(C(N)=O)cc1`, the “Percent Effect” value is 6.686%.

On to `Cc1ccc(CN2CCc3onc(COc4cccnc4)c3C2)s1.O=C(O)C(F)(F)F.O=C(O)C(F)(F)F`, for which the “Percent Effect” value is listed as 3.567%.

`Fc1ccccc1OC1CCN(CCn2cc3ccccc3n2)CC1`: the “Percent Effect” value is -71.75%.

For `c1cnc(N2CC3(CCN(C4CCOC4)CC3)c3ccccc32)nc1` (stereo unspecified), the “Percent Effect” value is -111.6%.

Turning to `O=C(Nc1cccnc1)N(Cc1ccccc1)C1CC1`, the “Percent Effect” value is listed as -66.01%.

As to `Cc1ccc(C(=O)N(Cc2cccnc2)C[C@@H]2CCC(=O)N2)s1`, the “Percent Effect” value is -86.25%.

In the case of `CC(=O)c1ccc(NC(=O)N[C@H](C(=O)O)C(C)C)cc1`, the “Percent Effect” value was determined as -95.29%.

As for `COCC(=O)N1CCO[C@]2(CCC[C@H]2COC)C1`, the “Percent Effect” value is -73.03%.

As to `COc1ccc(OC)c(-n2cnnc2CCN)c1`, the “Percent Effect” value is listed as -39.19%.

Take `CC1(C)CC(N(Cc2ccncc2)Cc2cccnc2)CC(C)(C)N1.O=C(O)CC(O)(CC(=O)O)C(=O)O`: the “Percent Effect” value is recorded as 22.16%.

`CCn1nc(C)c2ccn(CC(=O)NCCN3CCCCC3)c(=O)c21`: the “Percent Effect” value was -46.75%.

Take `O=C(O)C(F)(F)F.O=C(c1ccnnc1)N1C[C@@H]2C[C@@H](c3nc(C4CC4)cs3)O[C@@H]2C1`: the “Percent Effect” value is listed as -41.35%.

`CC/N=c1\nc(NCC)nc2n1C(O)(Nc1cc(Cl)ccc1Cl)CS2` (stereo unspecified): the “Percent Effect” value is -3.589%.

As to `CC1(C)CC(N(Cc2cccnc2)Cc2cccnc2)CC(C)(C)N1.O=C(O)CC(O)(CC(=O)O)C(=O)O`, the “Percent Effect” value is reported as -10.22%.

Regarding `O=S(=O)(NC[C@H]1C[C@@H]2CCN1C[C@@H]2CN1CCOCC1)c1ccccc1`, the “Percent Effect” value is recorded as -72.09%.

As to `Cn1cc(CN2C[C@H]3CCN(C(=O)c4cscn4)C[C@H]3C2)cn1.O=C(O)C(F)(F)F`, the “Percent Effect” value is reported as -59.18%.

On to `CC(C)C(=O)N1CCN(Cc2cnn(C)c2)CC2(CC(=O)N(C)C2)C1.O=C(O)C(F)(F)F` (stereo unspecified), for which the “Percent Effect” value is recorded as -69.27%.

Consider `O=C(Nc1nncs1)N1CCC(c2ccc(O)cc2)CC1`, for which the “Percent Effect” value was determined as -154%.

Take `Cc1ccc2nc(CN(C)Cc3[nH]nc4c3CCC4)[nH]c2c1C`: the “Percent Effect” value was 36.38%.

For `Cc1cc(CNC(=O)NCc2cccs2)no1`, the “Percent Effect” value is on record as -38.54%.

`Cn1cc(CN2CC[C@@H](O)[C@@H]2Cc2ccccc2)cn1`: the “Percent Effect” value is given as -45.02%.

As to `CCOC(=O)[C@H]1[C@@H](O)C(=O)N(C)C12CCN(S(=O)(=O)CC)CC2`, the “Percent Effect” value is -82.82%.

For `COCC(Nc1nc(N(C)C)nc2c1CCNCC2)c1ccccn1` (stereo unspecified), the “Percent Effect” value is -46.74%.

On to `CC(C(=O)Nc1ccccc1Sc1ccccc1)S(C)(=O)=O` (stereo unspecified), for which the “Percent Effect” value is on record as -117.7%.

As to `CN(Cc1cccnc1)CC1CC12CCN(Cc1nccs1)CC2` (stereo unspecified), the “Percent Effect” value was found to be -24.57%.

For the molecule `Cc1nn(C)cc1CN1CCCCCC1c1ccccc1Cl` (stereo unspecified), the “Percent Effect” value is listed as -108.4%.

On to `Cc1cc2n(n1)CC(CNC1CCN(C(=O)C3CC3)CC1)CN2` (stereo unspecified), for which the “Percent Effect” value is given as -153%.

As for `O=S(=O)(NC[C@H]1C[C@@H]2CCN1C[C@@H]2CN1CCCC1)c1ccc(Cl)cc1`, the “Percent Effect” value is 89.33%.

As to `CC[C@H](C)[C@@H](CO)NC(C)Cc1ccccc1F` (stereo partly specified), the “Percent Effect” value is recorded as 48.98%.

On to `COc1ccc(-c2c(C)nn3c(=N)c(C#N)n[nH]c23)cc1`, for which the “Percent Effect” value is given as -120.8%.

For the molecule `Cc1ccc(NC2CCN(C(=O)COC3CCCC3)CC2)nn1`, the “Percent Effect” value was -115.6%.

With `CC1CCCCN1C(=O)COCc1nc(-c2ccncc2)no1` (stereo unspecified), the “Percent Effect” value is on record as -64.65%.

As for `COCC1CN(Cc2ccsc2)Cc2cnn(C)c21` (stereo unspecified), the “Percent Effect” value is given as -44.18%.

`CN(Cc1cc2n(n1)CCCNC2)Cc1n[nH]c2c1CCC2`: the “Percent Effect” value was -43.74%.

Regarding `CC(C)CC(C)NC1CCN(c2ccc(-c3cscn3)cc2)CC1` (stereo unspecified), the “Percent Effect” value turned out to be -115.7%.

With `CC(C)CNC(=O)c1cn(C)c(=O)c2ccccc12`, the “Percent Effect” value was -112.9%.

For `CN(Cc1nccs1)c1nc(-c2ccccn2)nc2c1CCNCC2`, the “Percent Effect” value is recorded as 83.34%.

As to `CC(C)N1CCC(CNC(=O)CCc2cc(F)ccc2F)C1` (stereo unspecified), the “Percent Effect” value is listed as 6.837%.

In the case of `CC(=O)N(C)c1nc(Cn2nnnc2C(C)C)cs1`, the “Percent Effect” value is recorded as -150.3%.

As to `Cc1cccnc1CNC[C@H]1Cn2cc(-c3ccccc3)nc2CO1`, the “Percent Effect” value was 30.07%.

On to `NCc1ccccc1Sc1ccc(O)cc1.O=C(O)/C=C\C(=O)O`, for which the “Percent Effect” value is 55.63%.

In the case of `O=C(c1cc(C2CC2)no1)N1C[C@H]2CC[C@@H]1CN(Cc1ccccn1)C2`, the “Percent Effect” value is listed as 5.083%.

Consider `Cc1ccc(CNC[C@H]2Cn3cc(-c4ccccc4)nc3CO2)cc1`, for which the “Percent Effect” value was -116.4%.

Turning to `CCOC[C@]12COC[C@H]1CN(Cc1cccc(OC)c1)C2.O=C(O)C(F)(F)F`, the “Percent Effect” value is -1.674%.

Regarding `CC(C)OCCCNC(=O)c1cccnc1N1CCOCC1`, the “Percent Effect” value was -113.7%.

As to `Cc1ccc(-c2cn3c(n2)CO[C@@H](CNCc2nccn2C)C3)cc1`, the “Percent Effect” value came to 87.31%.

On to `CC(C)CCN1C2(CCN(C(=O)C3(C)CC3)C2)c2ccccc2S1(=O)=O` (stereo unspecified), for which the “Percent Effect” value is -11.02%.

Regarding `Cc1ccc2c(c1)C1(CCNCC1)CC2NC1CC1.Cl.Cl` (stereo unspecified), the “Percent Effect” value came to 73.32%.

With `COc1cc(C)sc1C(=O)NCCNc1ccccc1`, the “Percent Effect” value is given as 14.03%.

Consider `O=C(NCCN1CCCC1)c1cc2c(s1)CCN2C(=O)c1ccccc1`, for which the “Percent Effect” value is listed as -40.79%.

For `OC1(CN2CCCCC2)CCN(Cc2c[nH]c(CC3CCCC3)n2)C1` (stereo unspecified), the “Percent Effect” value worked out at 52.98%.

As for `O=C(O)C(F)(F)F.O=C(O)C(F)(F)F.O=C(O)C(F)(F)F.c1ccc(CN2C[C@@H]3COC[C@]3(COCc3ccncc3)C2)nc1`, the “Percent Effect” value is given as -55.25%.

As to `O=C(O)C(F)(F)F.O=C1N(CC2CC2)CCC12CCN(c1ncccn1)CC2`, the “Percent Effect” value was 4.695%.

`CCC1CN(CC(=O)N2CCCC2)CCN1CCOC` (stereo unspecified): the “Percent Effect” value was -62.36%.

Consider `COc1ccc(NC(=O)C(c2cccc(F)c2)N2CCOCC2)cc1` (stereo unspecified), for which the “Percent Effect” value is recorded as -6.296%.

With `CCN1CCC(NC(=O)CN2CCCC(NS(C)(=O)=O)C2)CC1` (stereo unspecified), the “Percent Effect” value is recorded as -94.92%.

As to `Cn1c(CC(=O)O)c(Sc2ccccc2)c2ccccc21`, the “Percent Effect” value was -130%.

As to `Cc1ccsc1CN(C)Cn1nccc1-c1cccnc1`, the “Percent Effect” value was -75.2%.

`O=C1CCCN1Cc1ncn2c1CN(C(=O)Cc1ccccc1)CCC2`: the “Percent Effect” value was -76.95%.

Consider `O=C(C1CNCCO1)N1CCCC(c2ccccc2)(c2ccccc2)C1` (stereo unspecified), for which the “Percent Effect” value came to 79.21%.

As to `Cc1csc(CNC(=O)NCC(C)Cn2nc(C)cc2C)n1` (stereo unspecified), the “Percent Effect” value is recorded as -114.8%.

For the molecule `Cc1ccc(CN(Cc2ccncc2)C2CCN(C)CC2)s1`, the “Percent Effect” value is reported as 33.34%.

As to `CN1CCCC2(CCN(S(=O)(=O)c3ccc(-c4cnco4)s3)C2)C1=O` (stereo unspecified), the “Percent Effect” value was -20.09%.

The values are drawn from ChEMBL document CHEMBL3988442, “University of Dundee, Small-Polar-MMV Screening Library” (2021).
